The source made the active and inactive calls. How the source made its calls: active means hit-call score of the fitted dose curve at least 0.9, where 1 is the maximum; inactive means score below 0.9.
read-out: Interleukin 6 Receptor (IL6R), IL6R (gene 3570); assay: LTEA_HepaRG_IL6R: Life Technologies and Expression Analysis (LTEA) Assay for Interleukin 6 Receptor (IL6R) using HepaRG (AID 2283510); settings: mRNA level, 48 h; actives raise or lower the signal;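 on AC50: TaqMan qRT-PCR signal normalized to ACTB GAPDH and POLR2A housekeeping genes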
Protocol: LTEA_HepaRG is a cell based, multiplexed-readout assay that uses HepaRG, a human liver cell line, with measurements taken at 48 hours after chemical dosing on a 96-well plate.LTEA_HepaRG_IL6R is one of 102 assay component(s) measured in the LTEA HepaRG cell culture assay. It is a marker of Inflammation.Data from the assay component LTEA_HepaRG_IL6R was analyzed into 1 endpoint. This assay endpoint, LTEA_HepaRG_IL6R, was analyzed with bidirectional fitting relative to DMSO as the negative control and baseline of activity. Using a type of inducible reporter, measures of mRNA induction for gain or loss-of-signal activity can be used to understand regulation of transcription factor activity. To generalize the intended target to other relatable targets, this assay endpoint is annotated to the cytokine receptor intended target family, where the subfamily is JAK-STAT cytokine receptor.
A total of 1060 chemcials from the ToxCast library were tested in eight-point concentration-response experiments. Cell culture and cytotoxicity assays were conducted at Thermo Fisher Scientific's Custom Services facility (Madison, WI). A single lot of human HepaRG cells (Thermo Fisher Scientific, Frederick, MD) was used for the cell culture experiments. 96-well format collagen type I coated plates of human HepaRG cells were prepared using established methods. Briefly, cryopreserved HepaRG cells were thawed, plated at a density of approximately 100,000 cells/well in HepaRG Thaw, Plate, and General Purpose media (HPRG770, Thermo Fisher Scientific), and incubated for 48 hours. 0.5% DMSO was selected as vehicle control to balance the requisite need of DMSO in HepaRG cultures to maintain differentiation (for example, baseline metabolism, proportions of hepatocytes vs. cholangiocytes), while enabling further hepatic receptor pathway activation (for example, PXR and CAR) in response to chemical exposure. 48 hours after plating, the culture medium was replaced with HepaRG Serum-Free Incudtion Media. Cells were exposed to each test chemical in duplicate and maintained in CO2 incubators for another 48 hours. Chemical plates were thawed to room temperature and 200x concentrations of treatment groups were prepared. 8-point conentration-reponse curves were made with the highest exposure at 100 uM, followed by half-log dilutions, all in 0.5% DMSO. Each test plate contained variouse controls, induction positive controls (1mM phenobarbital), cytotoxicity positive controls ([…] aflatoxin B1), vehicle controls (0.5% DMSO), and total lysis controls (0.5% DMSO). Cell morphology images were taken using an Essen IncuCyte FLR automated microscope, with six 96-well plates imaged in about 24 minutes. Images were captured and exported and JPEG files. Spent culture media was transfered to black-well plates for the LDH assay, and remaining media was sorted at -80 C for later use. Cells were treated with RLT buffer and frozen until shipped for gene expression analysis. Total RNA was isolated from the cell suspension in 75 uL of Buffer RLT (Qiagen, Germantown, MD 20874) by Quintiles/Expression Analysis (Durham, NC) using a custom isolation procedure. Total RNA from each plate well was transferred to a preamplification plate. Fluidigm's 96.96 Dynamic ArrayTM (Fluidigm, Amsterdam, the Netherlands) technology was used for gene expression analyses by quantitative reverse transcription polymerase chain reaction (qRT-PCR, performed by Quintiles/Expression Analysis, Durham, NC)89. Standard TaqManTM Assays (Applied Biosystems/ThermoFisher Scientific, Foster City, CA) were used to assess the expression of 93 genes selected based on their selectivity and sensitivity to important hepatic receptors known to be modulated by environmental chemicals; importance in human hepatocyte functionality; and hepatotoxicity. […]

Row | SMILES | AC50 | outcome
1 | COc1cc(C(C)C)c2c(c1)S(=O)(=O)N(COc1cc(=O)n3cccc(OCCN4CCCCC4)c3n1)C2=O | 12.5 µM (active) | 
2 | OC(CCl)CCl |  | inactive
3 | O=C(O)c1cccc(C(=O)O)c1 |  | inactive
4 | CCCc1ccccc1 |  | inactive
5 | CCCCCCCCN(C)C |  | inactive
6 | NNC(=O)c1ccncc1 |  | inactive
7 | O=S(=O)(O)c1ccc(N=Nc2c(O)ccc3cc(S(=O)(=O)O)ccc23)cc1 |  | inactive
8 | CCCCN1C(=O)[C@@H]([C@H](O)C2CCCCC2)NC(=O)C12CCN(Cc1ccc(Oc3ccc(C(=O)O)cc3)cc1)CC2 | 2.65 µM (active) | 
9 | CCCCCOC(C)=O |  | inactive
10 | CCn1nc(C)c2c1C(=O)NCC(c1ccc(O)cc1)=N2 |  | inactive
11 | O=C(O)[C@H](O)[C@@H](O)C(=O)O |  | inactive
12 | Cc1ncc([C@@H](CCCCCCc2ccc3c(n2)NCCC3)CC(=O)O)cn1 |  | inactive
13 | C=CCc1cc(S(=O)(=O)c2ccc(O)c(CC=C)c2)ccc1O | 75.9 µM (active) | 
14 | OCCOCCOCCO |  | inactive
15 | CCc1ccc(O)c(C(C)(C)C)c1 |  | inactive
16 | NC(N)=O |  | inactive
17 | OCCNCCO |  | inactive
18 | O=S1(=O)CCCO1 |  | inactive
19 | Cc1nc(-c2ccccn2)ncc1C(=O)Nn1cc(C)c2cc(F)ccc21 |  | inactive
20 | OCC(CO)(CO)CO |  | inactive

Row | SMILES | AC50 | outcome
21 | Cn1cc[nH]c1=S |  | inactive
22 | O=c1[nH]cnc2c1ncn2[C@H]1CC[C@@H](CO)O1 |  | inactive
23 | OC[C@H]1O[C@@](CO)(O[C@H]2O[C@H](CO)[C@@H](O)[C@H](O)[C@H]2O)[C@@H](O)[C@@H]1O |  | inactive
24 | NC(=O)NN=Cc1ccc([N+](=O)[O-])o1 |  | inactive
25 | CC(C)c1nnc2ccc(-c3ocnc3-c3cc(F)ccc3F)cn12 |  | inactive
26 | CC(C)CC(C)O (stereo not given) |  | inactive
27 | CCCCCCCC1CCC(=O)O1 (stereo not given) |  | inactive
28 | Nc1ccn([C@@H]2O[C@H](CO)[C@@H](O)[C@@H]2O)c(=O)n1 |  | inactive
29 | CC[C@H](C)C(=O)O[C@H]1C[C@H](O)C=C2C=C[C@H](C)[C@H](CC[C@@H](O)C[C@@H](O)CC(=O)O)[C@H]21 |  | inactive
30 | OCc1ccccc1 |  | inactive
31 | CCCCC(CC)C(=O)OCCOCCOCCOC(=O)C(CC)CCCC (stereo not given) |  | inactive
32 | COCc1nnc(-c2ccc[n+]([O-])c2)n1-c1c(Cl)c(Cl)cc2[nH]c(=O)c(=O)[nH]c12 |  | inactive
33 | CC1(C)C(=O)N(Cl)C(=O)N1Cl |  | inactive
34 | C[C@@H](Oc1ccc(CNC(=O)c2cccnc2Oc2ccc3c(c2)OCO3)c(F)c1)C(=O)O |  | inactive
35 | CCCOc1ccc(S(=O)(=O)N2CCN(CC)CC2)cc1-c1nc2c(CC)n(Cc3ccccn3)nc2c(=O)[nH]1 |  | inactive
36 | CCCCCCCCCC |  | inactive
37 | CCN(CC)C(=S)SSC(=S)N(CC)CC |  | inactive
38 | O=C(O)c1cccc(C[C@@H]2COc3ccc(OCc4nc5cc(F)ccc5s4)cc3[C@@H]2O)c1 | 50 µM (active) | 
39 | Cc1nccn1-c1ccc(Sc2cccc(C3(C(N)=O)CCOCC3)c2)cc1 | 13.1 µM (active) | 
40 | NC(=O)N(O)[C@@H]1COc2cc(OCc3ccccc3)ccc21 |  | inactive

From PubChem BioAssay (EPA / NIEHS)
